From the supplement of paper PMC10849652
About 7,900 targets were measured; listed, in parts, are those with a hit and a random draw of the rest. About 0.6% of all pairs of compound and target were hits.

These targets were tested with c1cn2cc(-c3ccc4cn[nH]c4c3)nc(Nc3ccc(N4CCOCC4)cc3)c2n1 [entospletinib] (assay: log2 fold change, soluble protein after heating vs DMSO (PISA); higher = thermal stabilisation; K562 cells, 10 uM, 30 min; active = over 0.2 and 3.5 SD of the protein, either way, in both replicates (recomputed)).
In short: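 K562 cells at 2×10^6 cells/mL were given 10 μM compound for 30 min. Aliquots then went through 3 min of heating across 48°C-58°C, were pooled, and were extracted in PBS with 0.5% NP-40 at 4°C, and the supernatant after 21,000xg for 90 min was quantified by TMTpro 16plex LC-MS/MS with channel sums equalised. Thermal stability relative to control samples, from duplicates, is given as log2 fold change.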

UniProt Q8TEQ6, sequence (Q8TEQ6 whole entry, looked up): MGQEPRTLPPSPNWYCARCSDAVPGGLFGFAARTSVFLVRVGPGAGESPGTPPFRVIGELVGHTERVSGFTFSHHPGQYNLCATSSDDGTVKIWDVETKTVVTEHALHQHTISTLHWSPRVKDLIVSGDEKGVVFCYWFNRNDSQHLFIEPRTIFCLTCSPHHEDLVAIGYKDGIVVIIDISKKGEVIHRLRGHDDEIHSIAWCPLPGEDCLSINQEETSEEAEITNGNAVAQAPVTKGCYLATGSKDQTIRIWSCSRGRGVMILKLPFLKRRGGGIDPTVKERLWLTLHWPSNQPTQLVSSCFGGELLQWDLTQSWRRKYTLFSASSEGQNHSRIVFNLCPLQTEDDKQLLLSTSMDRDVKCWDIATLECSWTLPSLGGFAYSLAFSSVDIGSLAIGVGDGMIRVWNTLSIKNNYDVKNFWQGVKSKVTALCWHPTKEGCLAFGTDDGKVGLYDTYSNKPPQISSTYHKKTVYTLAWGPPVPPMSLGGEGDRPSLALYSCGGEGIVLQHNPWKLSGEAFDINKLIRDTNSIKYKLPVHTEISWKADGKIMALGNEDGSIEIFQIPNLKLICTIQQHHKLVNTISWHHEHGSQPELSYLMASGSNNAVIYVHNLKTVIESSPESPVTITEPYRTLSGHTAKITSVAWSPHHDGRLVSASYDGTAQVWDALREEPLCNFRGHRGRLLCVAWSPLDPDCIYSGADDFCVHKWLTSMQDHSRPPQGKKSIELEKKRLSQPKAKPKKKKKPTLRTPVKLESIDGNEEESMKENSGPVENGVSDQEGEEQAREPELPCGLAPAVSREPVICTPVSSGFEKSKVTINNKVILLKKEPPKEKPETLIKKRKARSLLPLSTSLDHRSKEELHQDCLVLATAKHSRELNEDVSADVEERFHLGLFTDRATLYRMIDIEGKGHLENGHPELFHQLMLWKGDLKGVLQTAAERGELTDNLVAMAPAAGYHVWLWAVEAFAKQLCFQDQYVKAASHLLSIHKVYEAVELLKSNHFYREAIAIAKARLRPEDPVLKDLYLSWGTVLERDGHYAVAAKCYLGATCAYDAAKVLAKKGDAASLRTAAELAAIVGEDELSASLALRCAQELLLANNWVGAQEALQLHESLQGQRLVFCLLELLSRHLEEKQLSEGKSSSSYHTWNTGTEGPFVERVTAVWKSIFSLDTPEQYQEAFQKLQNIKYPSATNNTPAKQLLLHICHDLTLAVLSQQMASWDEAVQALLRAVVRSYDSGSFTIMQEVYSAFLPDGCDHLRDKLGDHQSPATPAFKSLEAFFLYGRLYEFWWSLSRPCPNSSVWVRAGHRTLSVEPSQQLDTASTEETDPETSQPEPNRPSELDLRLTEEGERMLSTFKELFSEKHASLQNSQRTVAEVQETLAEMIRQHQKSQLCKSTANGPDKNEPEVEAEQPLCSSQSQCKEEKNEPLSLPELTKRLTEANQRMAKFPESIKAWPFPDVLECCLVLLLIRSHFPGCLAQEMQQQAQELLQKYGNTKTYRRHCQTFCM
UniProt Q7Z4Q2, sequence (Q7Z4Q2 whole entry, looked up): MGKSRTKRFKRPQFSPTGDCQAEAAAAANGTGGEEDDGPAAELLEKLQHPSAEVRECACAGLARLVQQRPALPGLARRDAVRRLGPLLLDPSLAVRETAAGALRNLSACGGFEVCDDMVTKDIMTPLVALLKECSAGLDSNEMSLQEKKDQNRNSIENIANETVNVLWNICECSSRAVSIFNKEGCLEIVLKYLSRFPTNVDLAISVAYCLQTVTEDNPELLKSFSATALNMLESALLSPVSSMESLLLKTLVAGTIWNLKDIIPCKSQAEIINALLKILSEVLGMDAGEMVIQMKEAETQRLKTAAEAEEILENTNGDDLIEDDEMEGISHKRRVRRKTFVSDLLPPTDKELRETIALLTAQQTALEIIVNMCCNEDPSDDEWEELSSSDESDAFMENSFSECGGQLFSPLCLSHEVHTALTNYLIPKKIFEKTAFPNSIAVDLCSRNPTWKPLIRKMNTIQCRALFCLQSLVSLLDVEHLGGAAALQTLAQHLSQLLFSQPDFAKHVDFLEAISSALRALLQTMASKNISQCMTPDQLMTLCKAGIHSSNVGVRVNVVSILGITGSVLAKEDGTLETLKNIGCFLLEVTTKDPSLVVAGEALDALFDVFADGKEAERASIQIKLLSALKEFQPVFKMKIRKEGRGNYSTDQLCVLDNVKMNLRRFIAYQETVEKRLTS
UniProt Q96HJ9, sequence (Q96HJ9 whole entry, looked up): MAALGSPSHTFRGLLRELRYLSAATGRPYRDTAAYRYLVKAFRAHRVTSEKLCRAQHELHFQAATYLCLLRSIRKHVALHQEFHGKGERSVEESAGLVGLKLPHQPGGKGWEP
UniProt O15228, sequence (O15228 whole entry, looked up): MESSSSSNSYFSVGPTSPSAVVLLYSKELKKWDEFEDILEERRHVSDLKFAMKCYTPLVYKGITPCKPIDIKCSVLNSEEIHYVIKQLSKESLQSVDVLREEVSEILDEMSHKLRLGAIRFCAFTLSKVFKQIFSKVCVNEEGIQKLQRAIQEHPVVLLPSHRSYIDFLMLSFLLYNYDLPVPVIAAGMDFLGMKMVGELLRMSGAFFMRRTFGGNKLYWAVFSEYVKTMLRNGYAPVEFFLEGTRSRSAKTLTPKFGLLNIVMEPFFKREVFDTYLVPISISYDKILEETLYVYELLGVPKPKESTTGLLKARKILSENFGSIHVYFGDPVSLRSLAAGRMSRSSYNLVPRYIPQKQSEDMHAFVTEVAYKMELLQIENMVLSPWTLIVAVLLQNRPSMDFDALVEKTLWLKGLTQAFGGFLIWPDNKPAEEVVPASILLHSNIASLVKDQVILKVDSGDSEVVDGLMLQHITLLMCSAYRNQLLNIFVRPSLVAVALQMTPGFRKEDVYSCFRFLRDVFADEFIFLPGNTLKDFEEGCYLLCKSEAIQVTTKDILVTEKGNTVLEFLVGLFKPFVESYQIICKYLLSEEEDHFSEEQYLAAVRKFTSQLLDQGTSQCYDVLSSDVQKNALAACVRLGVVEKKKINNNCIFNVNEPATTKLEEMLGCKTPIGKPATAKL
UniProt Q5SSJ5, sequence (Q5SSJ5 whole entry, looked up): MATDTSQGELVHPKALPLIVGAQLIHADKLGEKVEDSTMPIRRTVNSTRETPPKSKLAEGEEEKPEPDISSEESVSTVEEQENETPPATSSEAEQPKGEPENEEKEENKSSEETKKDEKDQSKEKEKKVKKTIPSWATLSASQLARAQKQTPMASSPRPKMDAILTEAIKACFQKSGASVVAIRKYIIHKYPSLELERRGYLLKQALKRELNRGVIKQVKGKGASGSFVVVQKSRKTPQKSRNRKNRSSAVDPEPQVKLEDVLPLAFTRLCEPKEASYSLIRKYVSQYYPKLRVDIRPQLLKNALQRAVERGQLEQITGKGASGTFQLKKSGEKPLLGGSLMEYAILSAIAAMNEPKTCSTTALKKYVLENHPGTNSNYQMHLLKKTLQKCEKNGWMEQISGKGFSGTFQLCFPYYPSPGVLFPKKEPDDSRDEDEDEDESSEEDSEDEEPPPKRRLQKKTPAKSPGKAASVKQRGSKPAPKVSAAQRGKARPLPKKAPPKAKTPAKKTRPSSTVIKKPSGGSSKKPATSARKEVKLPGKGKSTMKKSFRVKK
UniProt Q7Z4H3, sequence (Q7Z4H3 whole entry, looked up): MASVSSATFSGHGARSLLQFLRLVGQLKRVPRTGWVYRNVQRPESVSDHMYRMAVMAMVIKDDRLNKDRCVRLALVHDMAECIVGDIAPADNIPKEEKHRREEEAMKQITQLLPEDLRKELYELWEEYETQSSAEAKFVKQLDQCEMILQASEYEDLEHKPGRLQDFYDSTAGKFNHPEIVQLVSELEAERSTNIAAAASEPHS
UniProt O94925, sequence (O94925 whole entry, looked up): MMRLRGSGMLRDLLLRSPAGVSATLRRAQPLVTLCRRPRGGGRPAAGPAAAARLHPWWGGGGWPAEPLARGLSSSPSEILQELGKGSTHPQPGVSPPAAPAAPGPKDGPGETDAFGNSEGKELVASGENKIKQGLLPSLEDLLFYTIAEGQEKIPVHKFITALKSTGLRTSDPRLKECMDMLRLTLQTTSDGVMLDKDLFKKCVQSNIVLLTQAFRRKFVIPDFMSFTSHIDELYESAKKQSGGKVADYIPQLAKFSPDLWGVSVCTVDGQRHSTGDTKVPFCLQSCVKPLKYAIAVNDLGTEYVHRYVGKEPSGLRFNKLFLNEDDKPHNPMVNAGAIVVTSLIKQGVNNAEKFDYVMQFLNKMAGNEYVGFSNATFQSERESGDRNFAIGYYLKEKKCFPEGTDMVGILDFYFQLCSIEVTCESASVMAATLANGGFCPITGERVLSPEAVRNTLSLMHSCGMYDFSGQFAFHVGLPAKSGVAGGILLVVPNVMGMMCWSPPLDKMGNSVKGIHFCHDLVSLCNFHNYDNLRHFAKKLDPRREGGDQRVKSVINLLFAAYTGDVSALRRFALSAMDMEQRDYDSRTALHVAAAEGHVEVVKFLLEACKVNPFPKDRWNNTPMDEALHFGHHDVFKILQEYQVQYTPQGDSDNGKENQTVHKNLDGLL
UniProt P09105, sequence (P09105 whole entry, looked up): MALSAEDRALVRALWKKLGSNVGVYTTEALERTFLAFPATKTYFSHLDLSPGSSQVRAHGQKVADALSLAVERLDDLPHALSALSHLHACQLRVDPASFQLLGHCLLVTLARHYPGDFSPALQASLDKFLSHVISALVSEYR
UniProt Q13227, sequence (Q13227 whole entry, looked up): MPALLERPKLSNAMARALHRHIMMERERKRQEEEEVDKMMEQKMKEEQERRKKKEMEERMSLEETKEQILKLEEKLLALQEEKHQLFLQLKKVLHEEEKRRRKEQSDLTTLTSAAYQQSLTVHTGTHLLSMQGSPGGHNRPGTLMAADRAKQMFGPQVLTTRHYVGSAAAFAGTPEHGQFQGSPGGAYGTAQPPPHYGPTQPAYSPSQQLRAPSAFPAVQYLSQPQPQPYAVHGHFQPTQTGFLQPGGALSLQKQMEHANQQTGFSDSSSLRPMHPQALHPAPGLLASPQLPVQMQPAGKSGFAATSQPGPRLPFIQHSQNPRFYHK
UniProt P0CL80, sequence (P0CL80 whole entry, looked up): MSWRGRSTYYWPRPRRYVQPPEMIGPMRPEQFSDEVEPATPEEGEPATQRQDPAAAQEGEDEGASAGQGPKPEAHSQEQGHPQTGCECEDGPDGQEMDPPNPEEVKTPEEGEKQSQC

log2 fold change, inactive:
HP1BP3 (UniProt Q5SSJ5) 0.014, GSK3B isoform 2 (UniProt P49841) -0.028, GEMIN5 (UniProt Q8TEQ6) 0.058, GTF2E1 (UniProt P29083) -0.048, FMC1 (UniProt Q96HJ9) 0, GPS2 (UniProt Q13227) 0.058, HEATR3 (UniProt Q7Z4Q2) 0, GLS (UniProt O94925) 0.022, GTF3C4 (UniProt Q9UKN8) -0.052, GAGE12F (UniProt P0CL80) 0.031, HRAS (UniProt P01112) 0.027, FYB1 isoform 3 (UniProt O15117) 0.036, GNPAT (UniProt O15228) 0.003, IDI1 isoform 2 (UniProt Q13907) 0.066, HBQ1 (UniProt P09105) 0.001, HDDC2 (UniProt Q7Z4H3) -0.001, HNRNPF (UniProt P52597) 0.046
